Measurements taken from PubChem BioAssay AID1159580 (chemical genetic matrix, 2015).
Hit rate of the full screen: of about 5,500 compounds, about 2,000 (36%) were called active. About 18% were inconclusive and are not listed. The list shows a part of the results. A number with no mark means an inactive call. Cut-off read from the data, not from the text of the source: active = normalized growth mostly below about 0.91 (no sharp cut-off); inconclusive = no clear call, values can overlap the other calls; inactive = mostly above about 0.92.

Assay: chemical genetic growth profiling, strain panel (AID 1159580);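 note: tested at 20 µM; growth read once vehicle control cultures reached saturation at 30 °C; 1 = growth at the plate median or of vehicle wells; lower values mean less growth of the strain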
Details: S. cerevisiae deletion strains, growth OD
[1] = locus YAL013W, strain DEP1, active compounds read low
[2] = locus YBR229C, strain ROT2, active compounds read low
[3] = locus YDL101C, strain DUN1, active compounds read low
[4] = locus YDR150W, strain NUM1, active compounds read low
[5] = locus YEL061C, strain CIN8, active compounds read low
[6] = locus YGR078C, strain PAC10, active compounds read low
[7] = locus YHR030C, strain SLT2, active compounds read low
[8] = locus YHR087W, strain rtc3, active compounds read low
[9] = locus YJR043C, strain POL32, active compounds read low
[10] = locus YJR075W, strain HOC1, active compounds read low
[11] = locus YLR039C, strain RIC1, active compounds read low
[12] = locus YLR058C, strain SHM2 (second series), active compounds read low
[13] = locus YLR085C, strain ARP6, active compounds read low
[14] = locus YLR262C, strain YPT6, active compounds read low
[15] = locus YML094W, strain GIM5, active compounds read low
[16] = locus YMR219W, strain ESC1, active compounds read low
[17] = locus YMR263W, strain SAP30, active compounds read low
[18] = locus YMR307W, strain GAS1, active compounds read low
[19] = locus YNL153C, strain GIM3, active compounds read low
[20] = locus YNL298W, strain CLA4 (second series), active compounds read low
[21] = locus YNL322C, strain KRE1, active compounds read low
[22] = locus YNR030W, strain Alg12, active compounds read low
[23] = locus YPL055C, strain LGE1, active compounds read low
[24] = locus YPL241C, strain CIN2, active compounds read low
[25] = locus YPR135W, strain CTF4, active compounds read low

Ic1ccc(I)s1
normalized growth [1]: 1.03 | normalized growth [2]: 1 | normalized growth (locus YCL061C, strain MRC1, active compounds read low): 1.03 | normalized growth [3]: 1.01 | normalized growth [4]: 1.02 | normalized growth [5]: 1.04 | normalized growth [6]: 1.02 | normalized growth [7]: 1.22 | normalized growth [8]: 1 | normalized growth (locus YJL187C, strain SWE1, active compounds read low): 1.01 | normalized growth [9]: 1.04 | normalized growth [10]: 1.02 | normalized growth (locus YKL190W, strain CNB1, active compounds read low): 1.01 | normalized growth [11]: 1.18 | normalized growth [12]: 0.999 | normalized growth [13]: 1.01 | normalized growth [14]: 1.16 | normalized growth [15]: 1.02 | normalized growth [16]: 1.01 | normalized growth [17]: 1 | normalized growth [18]: 1.12 | normalized growth (locus YNL128W, strain TEP1, active compounds read low): 1 | normalized growth [19]: 1.01 | normalized growth [20]: 1.04 | normalized growth [21]: 1.01 | normalized growth [22]: 1.04 | normalized growth [23]: 1.03 | normalized growth [24]: 1.06 | normalized growth [25]: 1.11

O=C1O/C(=C/Br)CCC1c1cccc2ccccc12 (stereo unspecified)
normalized growth [1]: 0.952 | normalized growth (locus YAL040C, strain CLN3, active compounds read low): 1 | normalized growth (locus YER002W, strain NOP16, active compounds read low): 1.01 | normalized growth [17]: 0.989 | normalized growth [19]: 0.6 (active) | normalized growth (locus YNL175C, strain NOP13, active compounds read low): 0.61 (active) | normalized growth (locus YNL197C, strain WHI3, active compounds read low): 0.947 | normalized growth (locus YNL224C, strain SQS1, active compounds read low): 0.771 (active) | normalized growth (locus YOR083W, strain WHI5 (second series), active compounds read low): 0.775 (active) | normalized growth [23]: 0.922 | normalized growth [24]: 0.998

COc1cccc(OC)c1C(C)(O)C(OC)OC (stereo unspecified)
normalized growth [1]: 0.996 | normalized growth [2]: 0.989 | normalized growth [3]: 0.999 | normalized growth [4]: 1.02 | normalized growth [5]: 1.01 | normalized growth [6]: 1 | normalized growth [7]: 1.05 | normalized growth [8]: 1.03 | normalized growth [9]: 1.01 | normalized growth [10]: 1 | normalized growth [11]: 1.02 | normalized growth [12]: 1.02 | normalized growth [13]: 1.03 | normalized growth [14]: 1.01 | normalized growth [15]: 0.997 | normalized growth [16]: 1 | normalized growth [17]: 0.941 | normalized growth [18]: 0.98 | normalized growth [19]: 0.994 | normalized growth [20]: 1.05 | normalized growth [21]: 1.01 | normalized growth [22]: 1.02 | normalized growth [23]: 1.03 | normalized growth [24]: 1.02 | normalized growth [25]: 1.09

O=C(N/C=C/c1ccsc1)Nc1cc(C(F)(F)F)cc(C(F)(F)F)c1
normalized growth (locus YAR019C, strain CDC15, active compounds read low): 0.968 | normalized growth (locus YBL105C, strain PKC1, active compounds read low): 0.967 | normalized growth (locus YBR135W, strain CKS1, active compounds read low): 0.974 | normalized growth (locus YBR136W, strain MEC1, active compounds read low): 0.989 | normalized growth (locus YBR160W, strain CDC28, active compounds read low): 0.976 | normalized growth (locus YDL017W, strain CDC7, active compounds read low): 0.98 | normalized growth (locus YDL028C, strain MPS1, active compounds read low): 0.979 | normalized growth [3]: 0.995 | normalized growth (locus YDL108W, strain KIN28, active compounds read low): 0.987 | normalized growth (locus YDL132W, strain cdc53, active compounds read low): 0.983 | normalized growth (locus YDL214C, strain PRR2, active compounds read low): 0.643 (active) | normalized growth (locus YDR052C, strain DBF4, active compounds read low): 0.98 | normalized growth (locus YDR054C, strain cdc34, active compounds read low): 0.958 | normalized growth (locus YDR226W, strain ADK1, active compounds read low): 0.98 | normalized growth (locus YDR477W, strain SNF1, active compounds read low): 0.61 (active) | normalized growth (locus YER123W, strain YCK3, active compounds read low): 0.44 (active) | normalized growth (locus YER133W, strain GLC7, active compounds read low): 0.63 (active) | normalized growth (locus YFL009W, strain cdc4, active compounds read low): 0.977 | normalized growth (locus YFL029C, strain CAK1, active compounds read low): 0.98 | normalized growth (locus YFR003C, strain YPI1, active compounds read low): 0.979 | normalized growth (locus YFR019W, strain FAB1, active compounds read low): 0.639 (active) | normalized growth (locus YFR028C, strain CDC14, active compounds read low): 0.97 | normalized growth (locus YGR040W, strain KSS1, active compounds read low): 0.613 (active) | normalized growth (locus YGR052W, strain FMP48, active compounds read low): 0.33 (active) | normalized growth (locus YGR092W, strain DBF2, active compounds read low): 0.254 (active) | normalized growth [7]: 0.426 (active) | normalized growth (locus YHR079C, strain IRE1, active compounds read low): 0.457 (active) | normalized growth (locus YHR082C, strain KSP1, active compounds read low): 0.393 (active) | normalized growth (locus YHR205W, strain SCH9, active compounds read low): 0.516 (active) | normalized growth (locus YIL147C, strain SLN1, active compounds read low): 0.981 | normalized growth (locus YJL095W, strain BCK1, active compounds read low): 0.505 (active) | normalized growth (locus YJL128C, strain PBS2, active compounds read low): 0.873 | normalized growth (locus YJL157C, strain FAR1, active compounds read low): 0.676 (active) | normalized growth (locus YJR016C, strain ILV3, active compounds read low): 0.977 | normalized growth (locus YJR066W, strain TOR1 (second series), active compounds read low): 0.507 (active) | normalized growth (locus YJR066W, strain TOR1, active compounds read low): 0.507 | normalized growth (locus YKL048C, strain ELM1, active compounds read low): 0.726 (active) | normalized growth (locus YKL067W, strain YNK1, active compounds read low): 0.587 (active) | normalized growth (locus YKL101W, strain HSL1, active compounds read low): 0.387 (active) | normalized growth (locus YKL193C, strain SDS22, active compounds read low): 0.979 | normalized growth (locus YKL203C, strain TOR2, active compounds read low): 0.58 (active) | normalized growth (locus YLR113W, strain HOG1, active compounds read low): 0.315 (active) | normalized growth (locus YLR133W, strain CKI1, active compounds read low): 0.597 (active) | normalized growth (locus YLR403W, strain SFP1, active compounds read low): 0.444 (active) | normalized growth (locus YML070W, strain DAK1, active compounds read low): 0.361 (active) | normalized growth (locus YMR001C, strain CDC5, active compounds read low): 0.976 | normalized growth (locus YMR205C, strain PFK2 (second series), active compounds read low): 0.672 (active) | normalized growth (locus YMR277W, strain FCP1, active compounds read low): 0.966 | normalized growth (locus YNL006W, strain LST8, active compounds read low): 0.979 | normalized growth (locus YNL020C, strain ARK1, active compounds read low): 0.541 (active) | normalized growth (locus YNL161W, strain CBK1, active compounds read low): 0.976 | normalized growth (locus YNL183C, strain NPR1, active compounds read low): 0.309 (active) | normalized growth (locus YNL207W, strain RIO2, active compounds read low): 0.976 | normalized growth (locus YNL222W, strain SSU72, active compounds read low): 0.974 | normalized growth (locus YNL307C, strain MCK1 (second series), active compounds read low): 0.41 (active) | normalized growth (locus YOL078W, strain AVO1, active compounds read low): 0.984 | normalized growth (locus YOL136C, strain PFK27, active compounds read low): 0.555 (active) | normalized growth (locus YOR061W, strain CKA2, active compounds read low): 0.726 | normalized growth (locus YOR119C, strain RIO1, active compounds read low): 0.719 | normalized growth (locus YOR231W, strain MKK1, active compounds read low): 0.507 (active) | normalized growth (locus YOR329C, strain SCD5, active compounds read low): 0.981 | normalized growth (locus YPL031C, strain PHO85, active compounds read low): 0.417 (active) | normalized growth (locus YPL153C, strain RAD53, active compounds read low): 0.345 (active) | normalized growth (locus YPL204W, strain HRR25, active compounds read low): 0.434 (active) | normalized growth (locus YPL209C, strain IPL1, active compounds read low): 0.968 | normalized growth (locus YPL256C, strain CLN2, active compounds read low): 0.444 (active) | normalized growth (locus YPR025C, strain CCL1, active compounds read low): 0.98 | normalized growth (locus YPR106W, strain ISR1, active compounds read low): 0.971 | normalized growth (locus YPR111W, strain DBF20, active compounds read low): 0.958 | normalized growth (strain NNK1, active compounds read low): 0.969 | normalized growth (strain TSCII, active compounds read low): 0.973
